HT1080-NT tox – kills 2HG-producing HT-1080-NT fibrosarcoma cells; Potency, µM (titrated, usually from 46.1 µM), inactives show top-dose activity, negative = less viability, most hits filed as cytotoxic; HT-1080-NT fibrosarcoma viability, CellTiter-Glo ATP luminescence, 48 h; 1.6% of 360,000 active;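 further: NT is the 2HG producing partner of a matched IDH1 knockdown line; 0% = DMSO-treated cells and -100% = media-only wells without cells; nearly all actives have a fitted effect of over 55% in size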
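Viability of the 2HG-overproducing fibrosarcoma line after 48 hours of compound exposure at 37 degrees C was determined by luminescence with CellTiter-Glo, and concentration-effect curves were then fitted and categorized.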
SW480 rerep – inducers of DNA re-replication in SW480 colon cancer cells; SW480 DNA re-replication, Hoechst DNA content imaging, 48 h; Potency, µM (highest dose often 46.1 µM), without a hit: top-dose re-replication activation, hits mostly activators; 1.8% of 340,000 active; further: % of control where 0% means no effect; nearly all actives have a fitted effect of over 55% in size
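Image-based read-out: total Hoechst fluorescence of nuclei (405 nm excitation, 500-530 nm emission), with hits raising the fraction of high-intensity nuclei. SW480 colon cells incubated 48 hr with compounds at 37 C.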
HT1080 IDH1KD tx – toxicity to HT-1080 IDH1 knockdown cells (counter line); HT-1080 IDH1 knockdown viability, ATP luminescence, 48 h; Potency, µM (titrated, usually from 46.1 µM), inactives show top-dose activity, negative = toxicity, hits mostly cytotoxic; 2% of 360,000 active; AID 686971;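 further: 0% = DMSO wells and -100% = cell-free medium wells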
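HT-1080-IDH1KD cells (IDH1 knocked down), 750/well in RPMI with 5% FBS, treated with compound 48 h at 37 degrees C. Viability by CellTiter-Glo luminescence, normalised to DMSO and no-cell wells; concentration-response curves classed.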
KB-3-1 tox – kills parental KB-3-1 adenocarcinoma cells. 1.4% of 400,000 active. Potency, µM (titrated, usually from 46.1 µM), actives largely listed as cytotoxic. AID 1347075. KB-3-1 viability, CellTiter-Glo ATP luminescence, 72 h; further: on the % scale 0 is the no-effect control and ±100 the full control effect; nearly all actives have a fitted effect of over 60% in size
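KB-3-1 cells, DMEM (no phenol red) + 10% FBS; compound by pin transfer, 72 h, 37 °C. Readout: CellTiter-Glo luminescence after 10 min. Data normalized, curve-fitted.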
MCF10A rerep – DNA re-replication induction in MCF 10a cells. 2.9% of 350,000 active. MCF 10A DNA re-replication, Hoechst nuclear intensity, 48 h. AID 624296. Potency, µM (highest dose often 46.1 µM), for the others: top-dose activity, positive = re-replication, most hits filed as activators; further: % of control where 0% means no effect; nearly all actives have a fitted effect of over 50% in size
KB-V1 cytotox – KB-V1 MDR subline cytotoxicity | KB-V1 MDR cells viability, CellTiter-Glo, 72 h | Potency, µM (top dose mostly 46.1 µM), usual class: cytotoxic | 3.4% of 400,000 active | AID 1347076; further: on the % scale 0 is the no-effect control and ±100 the full control effect; nearly all actives have a fitted effect of over 60% in size
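qHTS viability screen in drug-selected KB-V1 MDR cells: 72 h compound treatment at 37 degrees C, ATP luminescence end point.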
Starred values were filed as active, the others as inactive; i = inactive; ? = inconclusive; / = no result shown; [ ] = another dose, or the depositor's remark. Shown are actives, neighbours in structure and some others; about 7.9% of the full set was active somewhere. The call rests on the fitted dose curve; in most records, active means well fitted curve in the direction sought with a large enough effect; inconclusive means small, poorly fitted or top-dose-only effect, or another doubt; inactive means no such curve, though single readings can be large; an effect the other way counts as inactive or inconclusive. Potency means the concentration at half of the fitted maximal effect.

SMILES	HT1080-NT tox	SW480 rerep	HT1080 IDH1KD tx	KB-3-1 tox	MCF10A rerep	KB-V1 cytotox
NC(c1csc(Nc2cc(NCc3ccco3)ncn2)n1)c1ccccc1Cl (stereo not given)	?	/	-14%	i	/	i
Cc1nn2c(N3CCCC3)c3c(nc2c1-c1ccccc1)CCC3	5%	18µM*	-2%	i	7%	?
CCCn1nc(NC(=O)c2ccco2)c2cc3ccccc3nc21	-1%	18µM*	2%	?	16µM*	?
Cc1cc(C)n(CC(O)Cn2c3ccc(Cl)cc3c3cc(Cl)ccc32)c(=O)n1 (stereo not given)	?	4%	?	i	2%	16µM*
O=C(CCCCn1c(=O)[nH]c2ccccc2c1=O)NCCC1=CCCCC1	2%	-1%	1%	i	6%	16µM*
CC(=O)Nc1ccc(NC(=O)COC(=O)C2c3ccccc3Oc3ccccc32)cc1	19%	3%	-1%	i	9%	i
COc1cccc(-c2cnc3c(NC=O)cc(-c4ccc(O)c(OC)c4)cn23)c1	?	/	?	?	/	i
N#C/C(=C\c1ccc(N2CCOCC2)o1)C(=O)Nc1ccc(O)cc1	0%	?	-8%	i	?	i
c1ccc(-c2nnc3sc(CN4CCC5(CC4)OCCO5)cn23)cc1	-13%	-2%	-17%	i	-3%	21µM*
CCCn1c(=N)n(CC(=O)c2ccc([N+](=O)[O-])cc2)c2ccccc21	-17%	-3%	-17%	?	15µM*	?
COc1ccccc1NC(=O)CSC1=Nc2ccccc2C2=NC(CCC(=O)NCCc3ccccc3)C(=O)N12 (stereo not given)	/	/	/	i	/	i
CCS(=O)(=O)NCCc1cc2cc(C)c(C)cc2[nH]c1=O	13%	0%	13%	i	-1%	i
Cc1cc(Cl)ccc1NC(=O)C1CCCN1S(=O)(=O)c1ccc2c(c1)CCCC(=O)N2 (stereo not given)	/	/	/	i	/	i
O=C(N/N=C/c1ccc[nH]1)c1ccc(O)cc1	17%	-3%	11%	i	3%	i
N#Cc1nc(-c2cccc3ccccc23)oc1NCCN1CCOCC1	-22%	?	2%	i	16µM*	i
Cc1coc2c(C)c3oc(=O)cc(-c4ccccc4)c3cc12	4%	-1%	7%	i	1%	i
COc1ccc(/C=C/C(=O)Nc2ccc(OC)nc2)cc1	-3%	0%	-14%	?	0%	i
COc1ccc(-n2c(C)c3c(OC)cccc(=O)c3c2C)cc1	13%	-5%	15%	i	-4%	18µM*
CC(=O)Nc1ccc(N)cc1	/	-9%	/	i	-2%	i
Cc1[nH]c2ccccc2c1C(=O)Cn1c(=O)oc2ccccc21	-3%	0%	?	i	1%	16µM*
Cc1cnc(NC(=O)CSc2nnc(Cc3ccccc3)o2)s1	4.5µM*	?	4.5µM*	i	?	i
Cc1ccc2cc(/C=C/C(=O)c3ccco3)c(Cl)nc2c1	?	?	12µM*	i	8.2µM*	?
CCCC(=O)N1CCN(Cc2nc3cc([N+](=O)[O-])ccc3n2C)CC1	6%	7.3µM*	4%	i	6%	i
COc1cc(Cl)ccc1OCc1cc(C(=O)N(C)C2CCOC2)no1 (stereo not given)	6%	-25%	13%	i	3%	i
O=C(O)c1oc2ccccc2c1-n1cccc1	-15%	-10%	-10%	i	14%	i
SMILES	HT1080-NT tox	SW480 rerep	HT1080 IDH1KD tx	KB-3-1 tox	MCF10A rerep	KB-V1 cytotox
Cc1cc(C(O)c2ncc(-c3cccc4ccccc34)[nH]2)ccc1F (stereo not given)	?	/	-14%	i	/	i
OC(c1ccccc1)C(O)c1ccccc1 (stereo not given)	2%	0%	5%	i	-3%	i
CC(C)NC(=S)NN=C1CCC(c2ccccc2)CC1 (stereo not given)	7%	21µM*	12%	i	-12%	i
COc1cc(NC(=O)c2cccc([N+](=O)[O-])c2C)ccc1NC(=O)c1ccco1	-3%	-172%	-22%	i	-14%	?
COc1ccc(C(C)=O)cc1CN1CCCCC1	5%	0%	3%	i	15µM*	i
N#C/C(=C(/O)CCl)c1nc2c(s1)CCc1ccccc1-2	?	?	?	4.1µM*	13µM*	15µM*
COc1ccc(CCN2C(=O)CSC2c2ccc(OC)c(OC)c2)cc1OC (stereo not given)	-1%	-15%	-12%	i	3%	i
O=C(O)CCNc1nc(C(F)(F)F)nc2ccccc12	-2%	-6%	-15%	i	-7%	i
O=C(O)CCc1ccc(-c2cccs2)n1CC1CCCO1 (stereo not given)	-1%	-2%	-3%	i	-183%[0.0737 µM]	i
CCOC(=O)N1CCC(n2c(SCC(=O)NCc3ccccc3)nc3ccccc3c2=O)CC1	5%	4%	0%	i	0%	i
COc1ccc(CC(=O)Nc2ccc(OC)c(NC(=O)c3ccco3)c2)cc1	-9%	-1%	-12%	i	-2%	i
Cc1cc(C)cc(NC(=S)NC(=O)CCN2C(=O)c3ccccc3C2=O)c1	5%	-2%[9.22 µM]	11%	i	-18%	i
O=C1C=CC(=O)N1CCNc1ncc(C(F)(F)F)cc1Cl	?	8.2µM*	23µM*	?	5.8µM*	?
CS(=O)(=O)N(CC(=O)Nc1ccc2c(c1)OCO2)c1ccc(Cl)cc1	-3%	-4%	-1%	i	8%	23µM*
C/C(N)=C(/C#N)C(=O)CSc1cc(Cl)ccc1Cl	1%	-1%	-5%	i	-4%	?
CSCCC(c1nc2ccccc2[nH]1)n1c(-c2cc(C(F)(F)F)cc(C(F)(F)F)c2)nc2ccccc21 (stereo not given)	33µM*	/	21µM*	i	/	?
CN(Cc1cnn(Cc2ccccc2)c1)C(=O)c1cccc(S(=O)(=O)N2CCOCC2)c1	?	18µM*	?	15µM*	?	i
O=C(Nc1ccc(F)cc1F)c1cc(=O)n(-c2ccccc2)c(=O)[nH]1	1%	-4%	0%	i	-5%	?
CS(=O)(=O)N1CCC(N2CCN(Cc3ccc(F)cc3)C(=O)C2=O)CC1	/	/	/	i	/	i
O=C1/C(=C/c2cccnc2)CCC/C1=C\c1cccnc1	?	1.3µM*	?	?	1.2µM*	3.3µM*

Screens as filed in PubChem.
